Assay results from PubChem BioAssay AID1851 (National Center for Advancing Translational Sciences (NCATS), 2009).
Out of some 16,000 compounds screened, about 5,100 (32%) were called active. About 25% were inconclusive and are not listed. The list shows a part of the results. Values without a mark were called inactive. The call rests on the fitted dose curve; in most records, active means well fitted curve in the direction sought with a large enough effect; inconclusive means small, poorly fitted or top-dose-only effect, or effect the other way; inactive means no such curve, though single readings can be large or run the other way.

biological target: Cytochrome P450 3A4 (Homo sapiens) (UniProt P08684); assay: Cytochrome panel assay with activity outcomes; details: recombinant CYP, pro-luciferin dealkylation, luminescence, p450-cyp3a4; series mostly up to 57.1 µM
Sequence (P08684 whole entry, looked up): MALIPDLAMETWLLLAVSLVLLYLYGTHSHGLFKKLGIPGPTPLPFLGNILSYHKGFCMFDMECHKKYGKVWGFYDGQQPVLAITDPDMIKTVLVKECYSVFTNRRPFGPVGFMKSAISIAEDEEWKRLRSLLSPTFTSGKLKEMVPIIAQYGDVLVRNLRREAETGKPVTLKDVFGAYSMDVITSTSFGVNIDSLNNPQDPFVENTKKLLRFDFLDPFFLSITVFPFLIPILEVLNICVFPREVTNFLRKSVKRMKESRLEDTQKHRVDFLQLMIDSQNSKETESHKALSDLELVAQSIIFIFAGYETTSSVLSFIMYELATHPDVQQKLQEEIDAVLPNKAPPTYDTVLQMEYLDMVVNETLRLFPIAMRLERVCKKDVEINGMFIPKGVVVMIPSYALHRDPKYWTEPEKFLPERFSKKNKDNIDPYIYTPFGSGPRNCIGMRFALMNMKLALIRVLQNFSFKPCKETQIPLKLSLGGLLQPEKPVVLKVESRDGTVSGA
On the % scale 0 is the no-effect control and ±100 the full control effect.

| Compound | activity, negative = inhibition | AC50 |
| --- | --- | --- |
| COc1cc2c(cc1OC)[C@@H]1C(=O)c3ccc4c(c3O[C@@H]1CO2)C=CC(C)(C)O4 | – | 15.8 µM (active) |
| Cc1ccc2cc3cc(C(=O)N4CCC5(CC4)OCCO5)oc3nc2c1 | inactive | – |
| CC(C)C[C@H]1C(=O)N2CCC[C@@H]2[C@@]2(O)O[C@](NC(=O)[C@@H]3C=C4c5cccc6[nH]cc(c56)C[C@@H]4N(C)C3)(C(C)C)C(=O)N12 | – | 2 µM (active) |
| C[C@H](CCC(=O)O)[C@H]1CC[C@]2(C)[C@@H]3C(=O)C[C@H]4C(C)(C)[C@@H](O)CC[C@]4(C)[C@H]3C(=O)C[C@@]12C | -2.04% [at 11.4 µM] | – |
| CCCCn1c(N)c(C(=O)NCc2cccs2)c2nc3ccccc3nc21 | -29.4% [at 2.29 µM] | – |
| COc1cc([C@@H](O)CN)ccc1O | inactive | – |
| CCCOc1ccc2[nH]cc(C3=CCNCC3)c2n1 | – | 2.51 µM (active) |
| CNC(C)(C)Cc1ccccc1 | inactive | – |
| [N-]=[N+]=CC(=O)CC[C@H](N)C(=O)O | -9.62% [at 11.4 µM] | – |
| COC(=O)CN1CN(c2ccccc2)C2(CCN(Cc3ccc4ccccc4c3)CC2)C1=O | – | 15.8 µM (active) |
| CN(C)C(=O)Oc1cc(OC(=O)N(C)C)cc([C@@H](O)CNC(C)(C)C)c1 | inactive | – |
| Nc1nc(OCc2ccccc2)c2[nH]cnc2n1 | – | 7.94 µM (active) |
| c1ccc(C2CC2)c(OCC2=NCCN2)c1 | inactive | – |
| C[C@H]1[C@H](NC(=O)/C(=N/OC(C)(C)C(=O)O)c2csc(N)n2)C(=O)N1S(=O)(=O)O (stereo in doubt) | inactive | – |
| C[C@H](Br)C(=O)N[C@H](CO)C(=O)O | 8.21% [at 11.4 µM] | – |
| CC[N+](C)(C)c1cccc(O)c1 | inactive | – |
| CC(C)CN1CCC2(CC1)CCN(S(C)(=O)=O)CC2 | inactive | – |
| COC(=O)[C@@H](N)CCCN=C(N)N[N+](=O)[O-] | inactive | – |
| C[N+]1([O-])[C@@H]2CC[C@H]1CC(OC(=O)[C@@H](CO)c1ccccc1)C2 (stereo partly drawn) | -4.21% [at 25.6 µM] | – |
| CCCCC1(CCCC)C(=O)NC(=Nc2cccc(C)c2)NC1=O | – | 12.6 µM (active) |
| CC(C)C12CN3CC(C(C)C)(CN(C1)C3c1cccnc1)C2=O (stereo not drawn) | – | 2.24 µM (active) |
| C=C1CC[C@H](O)C/C1=C/C=C1\CCC[C@]2(C)[C@H]1CC[C@H]2[C@@H](C)CCCC(C)C | inactive | – |
| C[C@@H]1O[C@@H](O[C@H]2C[C@@H](O)[C@]3(CO)[C@@H]4[C@@H](O)C[C@]5(C)[C@H]([C@@H]6COC(=O)C6)CC[C@@]5(O)[C@H]4CC[C@@]3(O)C2)[C@H](O)[C@H](O)[C@@H]1O | inactive | – |
| Fc1ccccc1CCNCc1cccc(Cl)c1Cl | – | 0.631 µM (active) |

| Compound | activity, negative = inhibition | AC50 |
| --- | --- | --- |
| CC(=O)OC1=CC2=CC[C@H]3[C@H]4CCC(=O)[C@@]4(C)CC(=O)[C@]3(S)[C@]2(C)CC1 | -29.7% [at 11.4 µM] | – |
| CC(C)c1nccn1Cc1ccc(Cl)cc1Cl | -9.57% [at 11.4 µM] | – |
| O=[As](O)(O)c1ccc(N=Nc2ccc(O)cc2)cc1 | -4.07% [at 11.4 µM] | – |
| Cc1cccc(NC(=S)NC2CC3CCCC(C2)N3Cc2cccs2)c1 (stereo not drawn) | -1.32% [at 2.29 µM] | – |
| O=C1C=C2C=C[C@H]3C[C@@]2(O1)[C@H]1CCCCN31 | -13.1% [at 25.6 µM] | – |
| C[C@]12N[C@@H](Cc3ccccc31)c1ccccc12 | inactive | – |
| O=C(O)/C=C(\CC(=O)O)C(=O)O | -2.52% [at 11.4 µM] | – |
| CC(=O)Nc1ccccc1C(=O)OCC(=O)c1ccc2ccccc2c1 | inactive | – |
| Cn1c(O)c(C(=N)COc2ccccc2)c(=O)n(C)c1=O | inactive | – |
| CCn1cnc2c(Nc3cccc(Cl)c3)nc(N[C@@H]3CCCC[C@H]3N)nc21 | – | 12.6 µM (active) |
| C[C@@H](Cc1ccccc1)NCCC(c1ccccc1)c1ccccc1 | inactive | – |
| CNCCc1c[nH]c2ccc(O)cc12 | inactive | – |
| CC(C)(C)c1o[nH]c(=O)c1C[C@H](N)C(=O)O | inactive | – |
| CCC(COC(=O)NC)NC(=O)Oc1ccccc1 (stereo not drawn) | inactive | – |
| O=C(N/N=C(\c1ccccc1)c1cccnc1)C(O)(c1ccccc1)c1ccccc1 | – | 7.94 µM (active) |
| CCCN[C@@H]1CCc2c(OC)cccc2[C@@H]1C | inactive | – |
| Clc1cc(I)cc(Cl)c1NC1=NCCN1 | inactive | – |
| Cc1ccc(NC(=[OH+])c2cc3ccccc3cc2O)c(C)c1.Cc1ccc(NC(=[OH+])c2cc3ccccc3cc2O)c(C)c1.[Ni] | -23% [at 11.4 µM] | – |
| CC(C)CN1CCCC2(CCN(C(=O)c3ccncc3)CC2)C1 | – | 12.6 µM (active) |
| CC1=C(O)C(=O)[C@H]2O[C@@H]2C1=O | inactive | – |
| NC(N)=NS(=O)(=O)c1ccc(N)cc1 | -31.3% [at 25.6 µM] | – |
| CC(=O)NCCc1c[nH]c2ccccc12 | inactive | – |
| COC(=O)NC/C=C\c1nc(CC/C=C\C(=O)O[C@H]2C[C@H]3CC(=O)O[C@@H](/C=C\CC(C)C)C[C@@H]4CC[C@H](C)[C@H](C[C@@H](OC)C[C@H](C2)O3)O4)co1 | – | 5.01 µM (active) |
| S=P(C1CCCCC1)(C1CCCCC1)[C@H](c1cccnc1)N1CCCC1 | – | 3.16 µM (active) |

| Compound | activity, negative = inhibition | AC50 |
| --- | --- | --- |
| O=P(O)(O)CCP(=O)(O)O | 6.5% [at 11.4 µM] | – |
| COc1cc2c(cc1OC)[C@H](C)NCC2 | inactive | – |
| CC(C)[C@H](CO)Nc1nc(Nc2cccc(Cl)c2)c2ncn(C(C)C)c2n1 | – | 12.6 µM (active) |
| O=C1Nc2ccc(I)cc2/C1=C/c1cc(Br)c(O)c(Br)c1 | – | 5.01 µM (active) |
| CN1CCc2cc(O)cc3c2[C@H]1Cc1ccc(O)c(O)c1-3 | inactive | – |
| C=C(C)[C@H]1CC[C@]2(C(=O)O)CC[C@]3(C)[C@@H](CC[C@H]4[C@@]5(C)CC[C@@H](O)C(C)(C)[C@@H]5CC[C@@]43C)[C@H]12 | inactive | – |
| O=C(O)[C@H]1[O][Sb][O][C@@H](C(=O)O)C1O (stereo partly drawn) | -10.4% [at 11.4 µM] | – |
| N[C@H](CCl)C(=O)O | inactive | – |
| CN1C(=O)CCS(=O)(=O)[C@@H]1c1ccc(Cl)cc1 | inactive | – |
| CCCN(CCC)[C@@H]1CCc2cccc(O)c2C1 | inactive | – |
| OC(c1ccccc1)(c1ccccc1)C1CCNCC1 | -16.4% [at 25.6 µM] | – |
| N[C@H](Cc1c[nH]c2ccccc12)P(=O)(O)O | -2.01% [at 11.4 µM] | – |
| NCc1cc(=O)[nH]o1 | inactive | – |
| C=CCN1CCC2(C)c3cc(O)ccc3C[C@H]1[C@H]2C | inactive | – |
| CN(C)C=C1C(=O)N(C2CCCCC2)C(=O)N(C2CCCCC2)C1=O | inactive | – |
| CCCC(=O)Nc1ccc(N2CCN(CC)CC2)c(Cl)c1 | inactive | – |
| O=C1CCCN1CC#CCN1CCCC1 | inactive | – |
| O=c1[nH]c(=O)n(CCC2=CCCCC2)c(O)c1C=Nc1cccc(F)c1 | inactive | – |
| CC(=O)N1CCC2(CC1)CC(=O)c1cc(OCC(=O)N3CCN(C)CC3)ccc1O2 | inactive | – |
| N=C(N)n1cc(/C=N\N=C(N)N)cn1 | -16.6% [at 11.4 µM] | – |
| CC(O)(CS(=O)(=O)c1cccc(C(F)(F)F)c1)C(=O)Nc1ccc(C(F)(F)F)cc1 (stereo not drawn) | – | 1.41 µM (active) |
| CC(C)[N+](C)(CCC(C(N)=O)(c1ccccc1)c1ccccc1)C(C)C | -24.2% [at 25.6 µM] | – |
| Cc1o[nH]c(=O)c1C[C@H](N)C(=O)O | inactive | – |
| O=C(CCCN1CCC(n2c(=O)[nH]c3ccccc32)CC1)c1ccc(F)cc1 | -10.2% [at 25.6 µM] | – |

| Compound | activity, negative = inhibition | AC50 |
| --- | --- | --- |
| CCC(=O)Nc1ccc(N2CCN(CC)CC2)c(Cl)c1 | inactive | – |
| COc1ccc(C[C@H]2c3cc(OC)c(OC)cc3CCN2C)cc1OC | -26.2% [at 25.6 µM] | – |
| COC(=O)[C@H]1C(=O)c2ccccc2O[C@@](C(=O)OC)(c2ccccc2)[C@@H]1c1ccccc1 | – | 3.98 µM (active) |
| CCC1=C(C[C@H]2NCCc3ccccc32)C[C@@H]2c3cc(OC)c(OC)cc3CCN2C1 | -26.3% [at 11.4 µM] | – |
| CCCc1cc2c(n1CCO)C(C)C1CN(C(=O)c3ccccc3)C(C)(C(=O)OC)C21 (stereo not drawn) | – | 10 µM (active) |
| C1CCc2nnnn2CC1 | inactive | – |
| N=C1c2ccccc2CN1NC(=O)c1ccc(F)cc1 | inactive | – |
| CSCC[C@@H](N)P(C)(=O)O | -8.04% [at 11.4 µM] | – |
| CS(=N)(=O)CC[C@@H](N)C(=O)O (stereo partly drawn) | inactive | – |
| CC1=CC(=O)C2=C(C)C[C@@H](O)[C@@H]3[C@@H](OC(=O)[C@H]3C)[C@H]12 | inactive | – |
| CCC1(CCSC(=N)N)C(=O)NC(=O)NC1=O | -21.7% [at 11.4 µM] | – |
| CC(C)=C[C@H]1[C@@H](C(=O)OCc2cc3c(cc2Cl)OCO3)C1(C)C | – | 0.316 µM (active) |
| CC(C)CN1CC[C@@]2(CCCN(C(=O)Oc3ccccc3)C2)C1 | – | 12.6 µM (active) |
| O=C(Oc1ccccc1)N1CCC[C@@]2(CCN(C(c3ccccc3)c3ccccc3)C2)C1 | – | 10 µM (active) |
| CCCCN1C(=O)/C(=C/c2ccc(N(C)C)cc2)C(=O)N(Cc2ccco2)C1=O | -12% [at 2.29 µM] | – |
| O=C(C[n+]1ccc2ccccc2c1)c1ccc2ccc3ccccc3c2c1 | -29.1% [at 11.4 µM] | – |
| Cc1cc(C)c(-n2c(O)c(C=NCCN3CCOCC3)c(=O)[nH]c2=O)c(C)c1 | – | 25.1 µM (active) |
| O=P(Nc1ccccc1)(Nc1ccccc1)Oc1cccc(Cl)c1 | -28.2% [at 2.29 µM] | – |
| CCOCCN1CCC(OC(C)=O)C(C)C1 (stereo not drawn) | inactive | – |
| CN1CCN(c2ccc([N+](=O)[O-])c(N/N=C3\CN4CCC3CC4)c2)CC1 | inactive | – |
| C[C@H]1CC[C@@]2(NC1)O[C@@H]1C[C@H]3[C@@H]4CC[C@@H]5C[C@@H](O)CC[C@@]5(C)[C@@H]4CC[C@]3(C)[C@@H]1[C@@H]2C | inactive | – |
